Source: article PMC7862700, “An all-to-all approach to the identification of sequence-specific readers for epigenetic DNA modifications on cytosine”

Tests used:
Experiment in all cases: DAPPL (digital affinity profiling via proximity ligation, sequencing); 10 mM Tris-HCl pH 7.5, 50 mM NaCl, 1 mM DTT, 4% glycerol, room temperature, 30 min; GST-TFs on glutathione beads, 16-mer random dsDNA library, 0.1% formaldehyde crosslink after washing; high values mean tight binding
Conditions in all cases: protein: recombinant; tags: N-terminal GST; dsDNA, one strand shown
FLI1 = target: T1, FLI1 (Homo sapiens, UniProt Q01543 1-452)
T1 sequence: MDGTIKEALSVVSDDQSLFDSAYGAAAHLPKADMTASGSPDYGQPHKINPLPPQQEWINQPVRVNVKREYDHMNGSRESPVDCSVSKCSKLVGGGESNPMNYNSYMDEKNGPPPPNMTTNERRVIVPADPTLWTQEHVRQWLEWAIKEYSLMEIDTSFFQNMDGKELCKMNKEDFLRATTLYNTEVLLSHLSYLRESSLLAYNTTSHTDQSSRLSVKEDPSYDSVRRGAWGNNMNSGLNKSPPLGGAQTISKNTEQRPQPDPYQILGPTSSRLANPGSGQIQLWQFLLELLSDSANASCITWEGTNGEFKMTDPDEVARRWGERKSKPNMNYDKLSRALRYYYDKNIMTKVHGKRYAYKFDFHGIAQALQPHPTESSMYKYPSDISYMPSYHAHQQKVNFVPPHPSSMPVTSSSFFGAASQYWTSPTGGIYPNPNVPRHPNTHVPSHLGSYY
Procedure, shortened: (§1)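 After expression in yeast as GST fusions, human transcription factors were bound to glutathione beads, DNA-barcoded and mixed with a tag-only sample. The pools were incubated with 200 nmole of a 16-mer random double-stranded DNA library in Tris/NaCl/DTT/glycerol buffer (30 min, room temperature), washed and crosslinked with 0.1% formaldehyde. Proximity ligation with BsaI/T4 ligase ran for 1 h at 37 °C, before PCR amplification and sequencing on an Illumina NextSeq500. Binding signal is a hexamer's read frequency for a factor divided by its frequency for the tag-only sample.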

ELK1 = target: T2, ELK1 (Homo sapiens, UniProt P19419 1-428)
T2 sequence: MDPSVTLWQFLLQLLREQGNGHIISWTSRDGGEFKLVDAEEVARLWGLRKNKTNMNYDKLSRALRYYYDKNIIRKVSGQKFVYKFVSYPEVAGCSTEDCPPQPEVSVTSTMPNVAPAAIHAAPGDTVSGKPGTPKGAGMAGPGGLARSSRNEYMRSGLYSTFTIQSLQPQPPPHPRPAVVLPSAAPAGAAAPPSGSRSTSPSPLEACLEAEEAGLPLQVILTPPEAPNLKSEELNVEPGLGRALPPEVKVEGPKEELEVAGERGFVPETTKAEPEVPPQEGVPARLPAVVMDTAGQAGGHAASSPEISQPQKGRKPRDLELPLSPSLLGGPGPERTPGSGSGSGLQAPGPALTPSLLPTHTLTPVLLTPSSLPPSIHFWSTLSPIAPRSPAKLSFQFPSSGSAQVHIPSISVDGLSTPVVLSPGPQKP
Procedure, shortened: as §1

GABPA = target: T3, GABPA (Homo sapiens, UniProt Q06546 1-454)
T3 sequence: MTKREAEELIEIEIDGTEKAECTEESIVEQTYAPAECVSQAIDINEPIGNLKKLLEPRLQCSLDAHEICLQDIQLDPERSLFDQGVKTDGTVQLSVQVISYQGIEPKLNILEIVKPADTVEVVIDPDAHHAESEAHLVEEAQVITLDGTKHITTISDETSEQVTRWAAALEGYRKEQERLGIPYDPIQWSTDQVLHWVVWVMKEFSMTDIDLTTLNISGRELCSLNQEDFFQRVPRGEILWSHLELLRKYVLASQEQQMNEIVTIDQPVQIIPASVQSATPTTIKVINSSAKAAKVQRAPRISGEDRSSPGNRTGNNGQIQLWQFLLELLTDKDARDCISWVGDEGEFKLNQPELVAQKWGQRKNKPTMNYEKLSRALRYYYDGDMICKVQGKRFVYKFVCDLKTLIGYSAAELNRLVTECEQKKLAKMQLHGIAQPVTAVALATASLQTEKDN
Procedure, shortened: as §1

ERG = target: T4, ERG (Homo sapiens, UniProt P11308 1-479)
T4 sequence: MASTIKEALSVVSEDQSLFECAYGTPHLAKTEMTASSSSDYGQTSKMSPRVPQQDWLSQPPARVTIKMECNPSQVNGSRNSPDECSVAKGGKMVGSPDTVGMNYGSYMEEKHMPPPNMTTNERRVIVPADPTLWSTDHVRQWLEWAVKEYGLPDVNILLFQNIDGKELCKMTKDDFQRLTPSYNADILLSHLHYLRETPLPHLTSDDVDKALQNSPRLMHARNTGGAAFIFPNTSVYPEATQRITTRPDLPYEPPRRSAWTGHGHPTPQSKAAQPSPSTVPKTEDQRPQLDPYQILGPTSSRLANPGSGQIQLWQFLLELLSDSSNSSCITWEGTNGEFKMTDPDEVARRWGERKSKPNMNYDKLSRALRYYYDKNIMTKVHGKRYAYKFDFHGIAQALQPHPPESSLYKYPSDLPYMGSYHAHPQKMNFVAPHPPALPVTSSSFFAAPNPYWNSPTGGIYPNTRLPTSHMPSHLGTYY
Procedure, shortened: as §1

ELF1 = ELF1 (Homo sapiens, UniProt P32519 1-619)
Procedure, shortened: as §1

EHF = target: T5, EHF (Homo sapiens, UniProt Q9NZC4 1-300)
T5 sequence: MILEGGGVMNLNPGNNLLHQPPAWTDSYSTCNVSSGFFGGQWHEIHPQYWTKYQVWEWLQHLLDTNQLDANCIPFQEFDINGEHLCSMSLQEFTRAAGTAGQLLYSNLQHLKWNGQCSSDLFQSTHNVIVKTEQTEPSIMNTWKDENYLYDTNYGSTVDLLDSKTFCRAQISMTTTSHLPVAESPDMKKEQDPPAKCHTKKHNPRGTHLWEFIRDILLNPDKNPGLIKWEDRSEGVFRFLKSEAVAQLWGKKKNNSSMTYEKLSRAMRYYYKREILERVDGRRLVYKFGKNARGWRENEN
Procedure, shortened: as §1

SPI1 = SPI1 (Homo sapiens, UniProt P17947 1-270)
Procedure, shortened: as §1

SPIB = SPIB (Homo sapiens, UniProt Q01892 1-262)
Procedure, shortened: as §1

ELK3 = target: T6, ELK3 (Homo sapiens, UniProt P41970 1-407)
T6 sequence: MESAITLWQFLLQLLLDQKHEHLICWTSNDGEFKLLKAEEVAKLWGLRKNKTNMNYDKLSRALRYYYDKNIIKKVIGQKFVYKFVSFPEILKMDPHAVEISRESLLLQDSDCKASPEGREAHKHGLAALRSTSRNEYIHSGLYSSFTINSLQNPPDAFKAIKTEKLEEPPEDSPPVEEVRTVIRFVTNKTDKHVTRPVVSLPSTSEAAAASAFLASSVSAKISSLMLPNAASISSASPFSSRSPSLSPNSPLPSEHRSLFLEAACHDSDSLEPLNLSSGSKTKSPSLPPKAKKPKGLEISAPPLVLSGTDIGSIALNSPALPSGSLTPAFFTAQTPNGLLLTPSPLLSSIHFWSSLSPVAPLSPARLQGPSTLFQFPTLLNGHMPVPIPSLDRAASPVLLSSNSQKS
Procedure, shortened: as §1

SPIB, sequence (Q01892 whole entry): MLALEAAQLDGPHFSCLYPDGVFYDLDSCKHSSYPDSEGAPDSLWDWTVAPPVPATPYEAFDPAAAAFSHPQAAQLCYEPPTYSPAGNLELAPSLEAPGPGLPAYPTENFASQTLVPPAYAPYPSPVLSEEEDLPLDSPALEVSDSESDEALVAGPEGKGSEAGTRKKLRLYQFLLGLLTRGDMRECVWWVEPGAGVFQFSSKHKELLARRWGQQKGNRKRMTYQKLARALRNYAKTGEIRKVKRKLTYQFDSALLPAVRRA
ELF1, sequence (P32519 whole entry): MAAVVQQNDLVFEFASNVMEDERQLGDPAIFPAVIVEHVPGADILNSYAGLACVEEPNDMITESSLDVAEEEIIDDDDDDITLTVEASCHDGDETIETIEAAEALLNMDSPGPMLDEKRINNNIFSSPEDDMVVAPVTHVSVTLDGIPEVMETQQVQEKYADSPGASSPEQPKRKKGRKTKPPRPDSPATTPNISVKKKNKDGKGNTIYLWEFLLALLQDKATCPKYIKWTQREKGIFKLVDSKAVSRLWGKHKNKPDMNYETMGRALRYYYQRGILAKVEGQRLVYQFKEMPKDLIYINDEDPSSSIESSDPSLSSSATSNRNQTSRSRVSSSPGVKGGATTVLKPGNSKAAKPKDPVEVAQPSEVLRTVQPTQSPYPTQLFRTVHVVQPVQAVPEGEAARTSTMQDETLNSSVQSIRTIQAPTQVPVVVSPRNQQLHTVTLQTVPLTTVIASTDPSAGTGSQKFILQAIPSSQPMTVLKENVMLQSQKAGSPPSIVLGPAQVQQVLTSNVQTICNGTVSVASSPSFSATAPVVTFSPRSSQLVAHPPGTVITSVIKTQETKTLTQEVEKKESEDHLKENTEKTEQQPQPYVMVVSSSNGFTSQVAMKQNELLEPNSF

Sequence	binding signal (FLI1)	binding signal (ELK1)	binding signal (GABPA)	binding signal (ERG)	binding signal (ELF1)	binding signal (EHF)	binding signal (SPI1)	binding signal (SPIB)	binding signal (ELK3)
TTCCTG	2.3 fold enrichment (6-mer frequency, TF over GST control)	2.3 fold enrichment (6-mer frequency, TF over GST control)	2.17 fold enrichment (6-mer frequency, TF over GST control)	2.59 fold enrichment (6-mer frequency, TF over GST control)	2.22 fold enrichment (6-mer frequency, TF over GST control)	2.23 fold enrichment (6-mer frequency, TF over GST control)	2.64 fold enrichment (6-mer frequency, TF over GST control)	2.36 fold enrichment (6-mer frequency, TF over GST control)	2.28 fold enrichment (6-mer frequency, TF over GST control)
TTACAC	1.28 fold enrichment (6-mer frequency, TF over GST control)	1.26 fold enrichment (6-mer frequency, TF over GST control)	1.18 fold enrichment (6-mer frequency, TF over GST control)	1.27 fold enrichment (6-mer frequency, TF over GST control)	1.3 fold enrichment (6-mer frequency, TF over GST control)	1.39 fold enrichment (6-mer frequency, TF over GST control)	1.13 fold enrichment (6-mer frequency, TF over GST control)	1.21 fold enrichment (6-mer frequency, TF over GST control)	1.31 fold enrichment (6-mer frequency, TF over GST control)
CTGCCT	1.2 fold enrichment (6-mer frequency, TF over GST control)	1.28 fold enrichment (6-mer frequency, TF over GST control)	1.33 fold enrichment (6-mer frequency, TF over GST control)	1.18 fold enrichment (6-mer frequency, TF over GST control)	1.34 fold enrichment (6-mer frequency, TF over GST control)	1.33 fold enrichment (6-mer frequency, TF over GST control)	1.27 fold enrichment (6-mer frequency, TF over GST control)	1.21 fold enrichment (6-mer frequency, TF over GST control)	1.04 fold enrichment (6-mer frequency, TF over GST control)
TCCATG	1.17 fold enrichment (6-mer frequency, TF over GST control)	1.18 fold enrichment (6-mer frequency, TF over GST control)	1.1 fold enrichment (6-mer frequency, TF over GST control)	1.09 fold enrichment (6-mer frequency, TF over GST control)	1.11 fold enrichment (6-mer frequency, TF over GST control)	1.17 fold enrichment (6-mer frequency, TF over GST control)	1.1 fold enrichment (6-mer frequency, TF over GST control)	1.13 fold enrichment (6-mer frequency, TF over GST control)	1.24 fold enrichment (6-mer frequency, TF over GST control)
TCCTCC	1.47 fold enrichment (6-mer frequency, TF over GST control)	1.61 fold enrichment (6-mer frequency, TF over GST control)	1.49 fold enrichment (6-mer frequency, TF over GST control)	1.58 fold enrichment (6-mer frequency, TF over GST control)	1.52 fold enrichment (6-mer frequency, TF over GST control)	1.61 fold enrichment (6-mer frequency, TF over GST control)	1.68 fold enrichment (6-mer frequency, TF over GST control)	1.6 fold enrichment (6-mer frequency, TF over GST control)	1.55 fold enrichment (6-mer frequency, TF over GST control)
CCTGAT	1.27 fold enrichment (6-mer frequency, TF over GST control)	1.56 fold enrichment (6-mer frequency, TF over GST control)	1.5 fold enrichment (6-mer frequency, TF over GST control)	1.42 fold enrichment (6-mer frequency, TF over GST control)	1.38 fold enrichment (6-mer frequency, TF over GST control)	1.45 fold enrichment (6-mer frequency, TF over GST control)	1.5 fold enrichment (6-mer frequency, TF over GST control)	1.6 fold enrichment (6-mer frequency, TF over GST control)	1.45 fold enrichment (6-mer frequency, TF over GST control)
ACGTTC	1.31 fold enrichment (6-mer frequency, TF over GST control)	1.45 fold enrichment (6-mer frequency, TF over GST control)	1.33 fold enrichment (6-mer frequency, TF over GST control)	1.39 fold enrichment (6-mer frequency, TF over GST control)	1.4 fold enrichment (6-mer frequency, TF over GST control)	1.3 fold enrichment (6-mer frequency, TF over GST control)	1.29 fold enrichment (6-mer frequency, TF over GST control)	1.37 fold enrichment (6-mer frequency, TF over GST control)	1.38 fold enrichment (6-mer frequency, TF over GST control)
